# According to article PMC7862700, “An all-to-all approach to the identification of sequence-specific readers for epigenetic DNA modifications on cytosine”:
# Key:
# Experiment in all cases: DAPPL (digital affinity profiling via proximity ligation, sequencing); 10 mM Tris-HCl pH 7.5, 50 mM NaCl, 1 mM DTT, 4% glycerol, room temperature, 30 min; GST-TFs on glutathione beads, 16-mer random dsDNA library, 0.1% formaldehyde crosslink after washing; high values mean tight binding
# [1] = molecular target: T1, FLI1 (Homo sapiens, UniProt Q01543 1-452); conditions: protein: recombinant; tags: N-terminal GST; dsDNA, one strand shown
# T1 sequence: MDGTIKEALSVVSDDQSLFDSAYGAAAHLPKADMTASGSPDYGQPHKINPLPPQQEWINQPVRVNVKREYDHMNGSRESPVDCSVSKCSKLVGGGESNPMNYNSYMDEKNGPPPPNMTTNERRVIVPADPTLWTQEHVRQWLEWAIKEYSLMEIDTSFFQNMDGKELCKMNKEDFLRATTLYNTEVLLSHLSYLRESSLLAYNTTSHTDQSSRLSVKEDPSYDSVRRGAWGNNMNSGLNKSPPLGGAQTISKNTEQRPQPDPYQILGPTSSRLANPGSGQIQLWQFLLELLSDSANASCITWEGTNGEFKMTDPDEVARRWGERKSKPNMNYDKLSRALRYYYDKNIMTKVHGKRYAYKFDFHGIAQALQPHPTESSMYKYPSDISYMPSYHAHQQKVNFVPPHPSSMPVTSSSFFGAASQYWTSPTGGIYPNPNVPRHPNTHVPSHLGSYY
# Outline: (§1)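 Binding signal is each hexamer's read frequency for a factor divided by its frequency in the tag-only sample. The factors were GST-fused human transcription factors from yeast, captured on glutathione beads, DNA-barcoded and pooled with that sample. Pools were incubated with 200 nmole of a random double-stranded 16-mer DNA library in Tris/NaCl/DTT/glycerol buffer at room temperature for 30 min, then washed, crosslinked with 0.1% formaldehyde, proximity-ligated with BsaI/T4 ligase (1 h, 37 °C), PCR-amplified and sequenced on an Illumina NextSeq500.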
# [2] = molecular target: T2, ELK1 (Homo sapiens, UniProt P19419 1-428); conditions: protein: recombinant; tags: N-terminal GST; dsDNA, one strand shown
# T2 sequence: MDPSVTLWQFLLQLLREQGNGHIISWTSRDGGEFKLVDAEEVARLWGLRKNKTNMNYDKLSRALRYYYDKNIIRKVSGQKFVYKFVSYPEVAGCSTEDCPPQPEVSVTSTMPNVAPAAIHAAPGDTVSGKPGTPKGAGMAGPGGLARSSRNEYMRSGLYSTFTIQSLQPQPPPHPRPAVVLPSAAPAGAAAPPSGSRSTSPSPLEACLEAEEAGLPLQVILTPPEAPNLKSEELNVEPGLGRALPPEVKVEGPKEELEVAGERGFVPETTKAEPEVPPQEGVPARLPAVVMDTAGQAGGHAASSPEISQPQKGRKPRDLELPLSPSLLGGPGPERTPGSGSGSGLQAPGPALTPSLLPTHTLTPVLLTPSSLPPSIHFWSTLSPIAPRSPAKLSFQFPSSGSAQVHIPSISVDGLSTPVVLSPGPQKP
# Outline: as §1
# [3] = molecular target: T3, GABPA (Homo sapiens, UniProt Q06546 1-454); conditions: protein: recombinant; tags: N-terminal GST; dsDNA, one strand shown
# T3 sequence: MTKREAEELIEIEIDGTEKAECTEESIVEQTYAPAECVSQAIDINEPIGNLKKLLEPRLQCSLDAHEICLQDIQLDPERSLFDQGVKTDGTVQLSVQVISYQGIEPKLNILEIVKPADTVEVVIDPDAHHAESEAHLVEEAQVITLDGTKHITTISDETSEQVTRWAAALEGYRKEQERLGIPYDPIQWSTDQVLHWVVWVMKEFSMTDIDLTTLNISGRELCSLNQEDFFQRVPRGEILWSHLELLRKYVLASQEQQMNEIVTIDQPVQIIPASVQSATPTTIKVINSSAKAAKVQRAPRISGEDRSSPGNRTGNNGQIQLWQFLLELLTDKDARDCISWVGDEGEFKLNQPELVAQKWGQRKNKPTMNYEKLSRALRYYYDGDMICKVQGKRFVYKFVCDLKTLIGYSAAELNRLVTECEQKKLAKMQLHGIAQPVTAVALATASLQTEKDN
# Outline: as §1
# [4] = molecular target: T4, ERG (Homo sapiens, UniProt P11308 1-479); conditions: protein: recombinant; tags: N-terminal GST; dsDNA, one strand shown
# T4 sequence: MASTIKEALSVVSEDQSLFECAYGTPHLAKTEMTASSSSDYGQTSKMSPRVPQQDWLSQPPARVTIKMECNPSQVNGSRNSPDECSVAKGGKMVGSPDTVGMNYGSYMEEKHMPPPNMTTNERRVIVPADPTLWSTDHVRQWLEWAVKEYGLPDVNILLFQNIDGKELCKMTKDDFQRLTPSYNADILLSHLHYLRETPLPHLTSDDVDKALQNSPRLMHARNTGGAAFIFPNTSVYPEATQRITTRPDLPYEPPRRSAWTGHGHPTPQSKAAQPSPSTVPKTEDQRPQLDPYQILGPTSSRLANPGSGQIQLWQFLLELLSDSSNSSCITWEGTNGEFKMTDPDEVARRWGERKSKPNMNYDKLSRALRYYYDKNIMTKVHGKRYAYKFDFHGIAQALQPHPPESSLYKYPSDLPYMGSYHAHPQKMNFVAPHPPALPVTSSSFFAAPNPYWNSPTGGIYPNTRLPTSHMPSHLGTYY
# Outline: as §1
# [5] = molecular target: ELF1 (Homo sapiens, UniProt P32519 1-619); conditions: protein: recombinant; tags: N-terminal GST; dsDNA, one strand shown
# Sequence of ELF1 (P32519 whole entry): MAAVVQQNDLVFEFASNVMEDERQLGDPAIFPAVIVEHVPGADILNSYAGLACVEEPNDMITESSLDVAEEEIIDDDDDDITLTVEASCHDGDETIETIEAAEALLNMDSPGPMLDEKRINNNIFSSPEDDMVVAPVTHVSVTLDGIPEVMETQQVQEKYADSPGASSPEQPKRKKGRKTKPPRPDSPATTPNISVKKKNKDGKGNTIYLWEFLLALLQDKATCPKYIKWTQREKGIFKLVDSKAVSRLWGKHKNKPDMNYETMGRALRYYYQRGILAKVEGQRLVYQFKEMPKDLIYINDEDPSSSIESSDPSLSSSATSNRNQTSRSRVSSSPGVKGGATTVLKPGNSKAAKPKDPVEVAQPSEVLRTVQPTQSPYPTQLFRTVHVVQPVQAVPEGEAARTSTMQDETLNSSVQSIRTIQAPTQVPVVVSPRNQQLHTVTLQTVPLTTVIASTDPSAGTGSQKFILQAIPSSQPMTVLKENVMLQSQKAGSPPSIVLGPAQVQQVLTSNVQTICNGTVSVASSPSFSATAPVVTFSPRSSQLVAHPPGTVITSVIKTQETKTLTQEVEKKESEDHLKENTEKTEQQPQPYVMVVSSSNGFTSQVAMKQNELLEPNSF
# Outline: as §1
# [6] = molecular target: T5, EHF (Homo sapiens, UniProt Q9NZC4 1-300); conditions: protein: recombinant; tags: N-terminal GST; dsDNA, one strand shown
# T5 sequence: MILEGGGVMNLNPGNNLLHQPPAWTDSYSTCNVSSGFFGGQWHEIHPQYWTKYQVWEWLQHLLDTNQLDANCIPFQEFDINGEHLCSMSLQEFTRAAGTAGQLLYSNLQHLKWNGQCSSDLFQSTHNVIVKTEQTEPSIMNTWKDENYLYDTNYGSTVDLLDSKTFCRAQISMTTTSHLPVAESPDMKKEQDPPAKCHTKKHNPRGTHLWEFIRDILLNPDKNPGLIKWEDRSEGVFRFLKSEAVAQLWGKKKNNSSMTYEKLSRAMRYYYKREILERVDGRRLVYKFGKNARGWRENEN
# Outline: as §1
# [7] = molecular target: SPI1 (Homo sapiens, UniProt P17947 1-270); conditions: protein: recombinant; tags: N-terminal GST; dsDNA, one strand shown
# Outline: as §1
# [8] = molecular target: SPIB (Homo sapiens, UniProt Q01892 1-262); conditions: protein: recombinant; tags: N-terminal GST; dsDNA, one strand shown
# Sequence of SPIB (Q01892 whole entry): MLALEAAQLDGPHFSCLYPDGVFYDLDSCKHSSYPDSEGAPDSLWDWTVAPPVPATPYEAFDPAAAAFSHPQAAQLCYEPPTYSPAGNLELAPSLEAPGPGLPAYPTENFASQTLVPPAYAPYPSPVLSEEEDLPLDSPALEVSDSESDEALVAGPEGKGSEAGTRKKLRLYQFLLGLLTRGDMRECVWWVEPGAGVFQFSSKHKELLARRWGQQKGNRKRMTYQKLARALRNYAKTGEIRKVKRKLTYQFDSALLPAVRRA
# Outline: as §1
# [9] = molecular target: T6, ELK3 (Homo sapiens, UniProt P41970 1-407); conditions: protein: recombinant; tags: N-terminal GST; dsDNA, one strand shown
# T6 sequence: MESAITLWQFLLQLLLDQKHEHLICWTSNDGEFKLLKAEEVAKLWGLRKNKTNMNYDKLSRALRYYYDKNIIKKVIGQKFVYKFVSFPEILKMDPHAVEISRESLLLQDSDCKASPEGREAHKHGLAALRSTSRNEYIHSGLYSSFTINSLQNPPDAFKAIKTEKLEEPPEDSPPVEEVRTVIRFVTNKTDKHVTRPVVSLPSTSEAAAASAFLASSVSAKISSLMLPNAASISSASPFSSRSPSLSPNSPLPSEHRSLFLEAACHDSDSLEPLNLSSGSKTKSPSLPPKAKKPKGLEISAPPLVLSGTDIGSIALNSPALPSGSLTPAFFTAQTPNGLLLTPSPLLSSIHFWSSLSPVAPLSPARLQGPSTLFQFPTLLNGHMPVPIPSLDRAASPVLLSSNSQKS
# Outline: as §1
# [10] = molecular target: T7, FEV (Homo sapiens, UniProt Q99581 1-238); conditions: protein: recombinant; tags: N-terminal GST; dsDNA, one strand shown
# T7 sequence: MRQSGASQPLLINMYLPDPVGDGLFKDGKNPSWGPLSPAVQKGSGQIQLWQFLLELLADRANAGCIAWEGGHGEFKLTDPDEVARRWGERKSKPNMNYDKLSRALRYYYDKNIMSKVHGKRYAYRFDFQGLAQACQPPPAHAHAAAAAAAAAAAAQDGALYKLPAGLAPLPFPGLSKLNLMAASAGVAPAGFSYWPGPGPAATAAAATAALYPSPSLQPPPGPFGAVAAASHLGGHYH
# Outline: as §1
# [11] = molecular target: ETV5 (Homo sapiens, UniProt P41161 1-510); conditions: protein: recombinant; tags: N-terminal GST; dsDNA, one strand shown
# Sequence of ETV5 (P41161 whole entry): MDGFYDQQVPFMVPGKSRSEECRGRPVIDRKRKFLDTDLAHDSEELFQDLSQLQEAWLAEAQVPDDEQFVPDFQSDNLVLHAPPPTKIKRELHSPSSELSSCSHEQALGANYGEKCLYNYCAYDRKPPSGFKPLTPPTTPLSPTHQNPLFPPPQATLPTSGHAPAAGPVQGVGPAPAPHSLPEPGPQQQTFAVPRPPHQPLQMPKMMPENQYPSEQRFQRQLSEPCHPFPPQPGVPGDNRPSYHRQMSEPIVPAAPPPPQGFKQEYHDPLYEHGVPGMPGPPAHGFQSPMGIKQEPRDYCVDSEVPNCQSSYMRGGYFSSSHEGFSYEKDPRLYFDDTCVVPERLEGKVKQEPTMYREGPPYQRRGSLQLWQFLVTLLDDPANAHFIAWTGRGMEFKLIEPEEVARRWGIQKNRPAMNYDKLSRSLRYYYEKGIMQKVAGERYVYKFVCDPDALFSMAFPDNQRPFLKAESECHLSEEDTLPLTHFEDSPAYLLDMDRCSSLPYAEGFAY
# Outline: as §1
# [12] = molecular target: HSF1 (Homo sapiens, UniProt Q00613 1-529); conditions: protein: recombinant; tags: N-terminal GST; chain copies: 3; dsDNA, one strand shown
# Sequence of HSF1 (Q00613 whole entry): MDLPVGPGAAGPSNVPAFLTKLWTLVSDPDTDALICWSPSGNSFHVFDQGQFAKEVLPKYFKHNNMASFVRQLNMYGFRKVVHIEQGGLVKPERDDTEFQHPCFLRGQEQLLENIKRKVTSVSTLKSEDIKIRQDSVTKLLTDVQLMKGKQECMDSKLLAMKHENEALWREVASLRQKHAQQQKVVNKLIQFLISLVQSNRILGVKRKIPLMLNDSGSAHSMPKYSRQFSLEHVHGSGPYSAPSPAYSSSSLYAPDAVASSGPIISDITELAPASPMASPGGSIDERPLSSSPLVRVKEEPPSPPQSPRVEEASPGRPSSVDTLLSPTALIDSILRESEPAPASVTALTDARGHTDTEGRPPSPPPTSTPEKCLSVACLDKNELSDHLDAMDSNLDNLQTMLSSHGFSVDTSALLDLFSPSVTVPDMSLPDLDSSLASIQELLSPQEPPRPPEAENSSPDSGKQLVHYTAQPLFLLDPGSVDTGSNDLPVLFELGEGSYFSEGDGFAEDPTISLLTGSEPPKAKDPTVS
# Outline: as §1
# [13] = molecular target: T8, SPIC (Homo sapiens, UniProt Q8N5J4 1-248); conditions: protein: recombinant; tags: N-terminal GST; dsDNA, one strand shown
# T8 sequence: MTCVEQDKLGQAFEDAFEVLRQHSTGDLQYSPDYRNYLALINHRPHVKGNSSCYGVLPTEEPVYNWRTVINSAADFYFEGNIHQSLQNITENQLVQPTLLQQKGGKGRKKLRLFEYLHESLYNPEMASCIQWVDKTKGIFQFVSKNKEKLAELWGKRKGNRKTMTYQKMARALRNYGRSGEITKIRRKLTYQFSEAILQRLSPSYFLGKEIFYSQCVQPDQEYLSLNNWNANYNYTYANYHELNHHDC
# Outline: as §1
# [14] = molecular target: ELF4 (Homo sapiens, UniProt Q99607 1-663); conditions: protein: recombinant; tags: N-terminal GST; dsDNA, one strand shown
# Sequence of ELF4 (Q99607 whole entry): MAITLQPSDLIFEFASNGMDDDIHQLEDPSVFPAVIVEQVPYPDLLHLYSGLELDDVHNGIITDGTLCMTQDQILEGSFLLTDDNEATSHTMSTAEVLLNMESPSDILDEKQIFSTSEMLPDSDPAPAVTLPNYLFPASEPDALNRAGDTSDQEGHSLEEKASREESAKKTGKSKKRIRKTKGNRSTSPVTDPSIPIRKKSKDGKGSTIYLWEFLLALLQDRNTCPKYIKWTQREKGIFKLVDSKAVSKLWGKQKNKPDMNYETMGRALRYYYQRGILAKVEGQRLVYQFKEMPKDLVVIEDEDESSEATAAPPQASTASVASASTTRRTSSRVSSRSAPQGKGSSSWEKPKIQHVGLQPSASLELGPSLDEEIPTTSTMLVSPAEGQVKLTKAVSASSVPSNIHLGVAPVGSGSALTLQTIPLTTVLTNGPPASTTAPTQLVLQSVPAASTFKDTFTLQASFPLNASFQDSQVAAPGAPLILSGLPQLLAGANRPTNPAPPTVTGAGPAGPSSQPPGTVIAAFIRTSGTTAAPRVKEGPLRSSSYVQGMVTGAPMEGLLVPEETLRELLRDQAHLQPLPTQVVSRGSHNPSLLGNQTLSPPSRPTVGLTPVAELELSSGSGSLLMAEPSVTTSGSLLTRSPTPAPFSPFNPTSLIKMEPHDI
# Outline: as §1
# [15] = molecular target: T9, ELK4 (Homo sapiens, UniProt P28324-2 1-405); conditions: protein: recombinant; tags: N-terminal GST; dsDNA, one strand shown
# T9 sequence: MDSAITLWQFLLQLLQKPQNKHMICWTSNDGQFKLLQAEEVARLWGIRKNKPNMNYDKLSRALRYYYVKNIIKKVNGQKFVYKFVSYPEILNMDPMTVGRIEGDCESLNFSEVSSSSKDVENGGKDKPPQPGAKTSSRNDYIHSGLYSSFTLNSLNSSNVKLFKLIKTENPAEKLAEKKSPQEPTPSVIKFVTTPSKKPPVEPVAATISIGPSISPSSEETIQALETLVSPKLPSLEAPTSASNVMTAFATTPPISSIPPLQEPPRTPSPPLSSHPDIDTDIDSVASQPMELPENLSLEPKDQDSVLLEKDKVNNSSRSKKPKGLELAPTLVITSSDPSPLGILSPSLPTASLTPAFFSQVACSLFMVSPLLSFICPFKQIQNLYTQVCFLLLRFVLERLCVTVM
# Outline: as §1
# [16] = molecular target: T10, ETV2 (Homo sapiens, UniProt O00321 1-342); conditions: protein: recombinant; tags: N-terminal GST; dsDNA, one strand shown
# T10 sequence: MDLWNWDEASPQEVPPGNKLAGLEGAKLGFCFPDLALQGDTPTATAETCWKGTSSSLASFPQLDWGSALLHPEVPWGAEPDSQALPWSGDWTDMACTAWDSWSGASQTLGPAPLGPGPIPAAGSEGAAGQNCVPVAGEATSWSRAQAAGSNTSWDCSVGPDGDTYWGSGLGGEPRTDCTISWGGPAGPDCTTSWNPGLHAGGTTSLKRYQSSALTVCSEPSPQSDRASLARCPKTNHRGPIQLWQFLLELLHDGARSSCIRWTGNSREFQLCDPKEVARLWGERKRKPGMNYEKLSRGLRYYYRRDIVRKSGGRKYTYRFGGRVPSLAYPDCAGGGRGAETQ
# Outline: as §1
# [17] = molecular target: T11, ELF3 (Homo sapiens, UniProt P78545 1-371); conditions: protein: recombinant; tags: N-terminal GST; dsDNA, one strand shown
# T11 sequence: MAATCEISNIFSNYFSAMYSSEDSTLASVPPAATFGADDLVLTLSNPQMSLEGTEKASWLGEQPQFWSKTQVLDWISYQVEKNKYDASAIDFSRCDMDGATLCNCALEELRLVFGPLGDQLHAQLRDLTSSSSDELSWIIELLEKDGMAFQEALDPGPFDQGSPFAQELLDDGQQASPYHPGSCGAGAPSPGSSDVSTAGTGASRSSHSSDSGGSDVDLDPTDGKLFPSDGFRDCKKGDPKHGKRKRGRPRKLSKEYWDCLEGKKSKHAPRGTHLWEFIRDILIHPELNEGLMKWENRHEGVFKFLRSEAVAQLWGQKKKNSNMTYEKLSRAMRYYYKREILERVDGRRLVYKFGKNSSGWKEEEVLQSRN
# Outline: as §1
# [18] = molecular target: CRX (Homo sapiens, UniProt O43186 1-299); conditions: protein: recombinant; tags: N-terminal GST; dsDNA, one strand shown
# Sequence of CRX (O43186 whole entry): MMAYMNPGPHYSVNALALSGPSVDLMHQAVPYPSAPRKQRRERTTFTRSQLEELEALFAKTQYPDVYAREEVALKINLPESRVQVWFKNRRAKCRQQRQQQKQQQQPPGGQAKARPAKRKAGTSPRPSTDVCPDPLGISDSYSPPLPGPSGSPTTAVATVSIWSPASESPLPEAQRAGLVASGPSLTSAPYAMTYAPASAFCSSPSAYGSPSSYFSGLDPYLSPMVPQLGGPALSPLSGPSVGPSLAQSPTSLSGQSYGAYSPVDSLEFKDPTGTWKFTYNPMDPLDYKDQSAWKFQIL
# Outline: as §1
# [19] = molecular target: ETV1 (Homo sapiens, UniProt P50549 1-477); conditions: protein: recombinant; tags: N-terminal GST; dsDNA, one strand shown
# Sequence of ETV1 (P50549 whole entry): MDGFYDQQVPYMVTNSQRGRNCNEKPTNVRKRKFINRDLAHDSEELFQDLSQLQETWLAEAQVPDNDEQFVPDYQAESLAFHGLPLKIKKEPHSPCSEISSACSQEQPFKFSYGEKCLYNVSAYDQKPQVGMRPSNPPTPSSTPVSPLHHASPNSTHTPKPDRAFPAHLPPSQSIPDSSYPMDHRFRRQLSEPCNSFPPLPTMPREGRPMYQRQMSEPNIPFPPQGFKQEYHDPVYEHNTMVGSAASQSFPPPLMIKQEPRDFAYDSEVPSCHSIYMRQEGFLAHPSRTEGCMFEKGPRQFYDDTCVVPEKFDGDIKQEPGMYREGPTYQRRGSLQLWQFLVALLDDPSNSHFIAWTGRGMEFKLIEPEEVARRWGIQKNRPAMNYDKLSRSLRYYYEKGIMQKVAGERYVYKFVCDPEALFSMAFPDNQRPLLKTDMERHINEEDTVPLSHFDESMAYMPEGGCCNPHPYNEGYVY
# Outline: as §1
sequence,measurement,setting,value
TTGACC,binding signal,[1],"1.4 fold enrichment (6-mer frequency, TF over GST control)"
same,binding signal,[2],"1.44 fold enrichment (6-mer frequency, TF over GST control)"
same,binding signal,[3],"1.56 fold enrichment (6-mer frequency, TF over GST control)"
same,binding signal,[4],"1.49 fold enrichment (6-mer frequency, TF over GST control)"
same,binding signal,[5],"1.43 fold enrichment (6-mer frequency, TF over GST control)"
same,binding signal,[6],"1.46 fold enrichment (6-mer frequency, TF over GST control)"
same,binding signal,[7],"1.34 fold enrichment (6-mer frequency, TF over GST control)"
same,binding signal,[8],"1.46 fold enrichment (6-mer frequency, TF over GST control)"
same,binding signal,[9],"1.54 fold enrichment (6-mer frequency, TF over GST control)"
same,binding signal,[10],"1.33 fold enrichment (6-mer frequency, TF over GST control)"
same,binding signal,[11],"1.41 fold enrichment (6-mer frequency, TF over GST control)"
same,binding signal,[12],"1.16 fold enrichment (6-mer frequency, TF over GST control)"
same,binding signal,[13],"1.45 fold enrichment (6-mer frequency, TF over GST control)"
same,binding signal,[14],"1.44 fold enrichment (6-mer frequency, TF over GST control)"
same,binding signal,[15],"1.4 fold enrichment (6-mer frequency, TF over GST control)"
same,binding signal,[16],"1.38 fold enrichment (6-mer frequency, TF over GST control)"
same,binding signal,[17],"1.27 fold enrichment (6-mer frequency, TF over GST control)"
same,binding signal,[18],"1.19 fold enrichment (6-mer frequency, TF over GST control)"
same,binding signal,[19],"1.41 fold enrichment (6-mer frequency, TF over GST control)"
